High-throughput results as filed in PubChem BioAssay.
An excerpt weighted towards active compounds, which were near 1.6% of everything screened.
KCNQ2 inh: blocks the rat KCNQ2 potassium channel; O88943; B-score at 10 µM; CHO-K1 KCNQ2, FluxOR thallium flux, 20 min; hits give low values; actives 1.1% (n = 310,000);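 active = fluorescence ratio B-score at most minus 3 library SDs, with starting brightness B-score within 2 library SDs, cut at about -5.5 in these data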
Target sequence (O88943 whole entry, looked up): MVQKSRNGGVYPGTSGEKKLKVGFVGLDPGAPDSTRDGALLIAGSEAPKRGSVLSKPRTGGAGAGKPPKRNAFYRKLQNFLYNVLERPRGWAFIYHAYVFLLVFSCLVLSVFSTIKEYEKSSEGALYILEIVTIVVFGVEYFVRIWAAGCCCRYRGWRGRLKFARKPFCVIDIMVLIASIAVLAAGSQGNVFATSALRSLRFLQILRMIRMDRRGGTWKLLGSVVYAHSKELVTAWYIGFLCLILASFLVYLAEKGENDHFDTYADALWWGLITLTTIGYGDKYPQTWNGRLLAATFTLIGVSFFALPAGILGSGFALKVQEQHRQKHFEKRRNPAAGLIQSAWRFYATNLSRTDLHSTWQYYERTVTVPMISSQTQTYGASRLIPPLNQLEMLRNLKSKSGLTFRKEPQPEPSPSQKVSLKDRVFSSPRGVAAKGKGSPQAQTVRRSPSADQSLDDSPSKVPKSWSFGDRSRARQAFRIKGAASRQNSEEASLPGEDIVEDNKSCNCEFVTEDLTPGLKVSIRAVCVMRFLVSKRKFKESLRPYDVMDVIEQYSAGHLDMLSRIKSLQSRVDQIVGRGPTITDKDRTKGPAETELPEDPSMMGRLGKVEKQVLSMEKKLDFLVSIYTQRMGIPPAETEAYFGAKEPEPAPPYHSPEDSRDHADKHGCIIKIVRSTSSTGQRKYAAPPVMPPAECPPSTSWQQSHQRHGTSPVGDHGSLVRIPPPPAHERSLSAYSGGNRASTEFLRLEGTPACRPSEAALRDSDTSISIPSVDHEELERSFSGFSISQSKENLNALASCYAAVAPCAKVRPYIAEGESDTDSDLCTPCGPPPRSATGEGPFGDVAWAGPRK
KCNQ2 enhance: enhances the rat KCNQ2 potassium channel. CHO-K1 KCNQ2, FluxOR thallium flux fluorescence; hits give high values. B-score at 10 µM. O88943. actives 0.54% (n = 310,000);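 active = fluorescence ratio B-score at least 3 SD of library B-scores, with initial fluorescence B-score within 3 of them, cut at about 5.3 in these data; same plate scores as AID 2156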;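 note: B-score of peak minus minimum over baseline fluorescence ratio after K+ and Tl+ stimulus; positive B-score means potentiation of KCNQ2 with more thallium influx and brighter signal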
Kir21 confirm: confirmation of mouse Kir2.1 potassium channel inhibitors; shares compounds with KCNQ2 enhance; Kir2.1-expressing cells, FluxOR thallium flux fluorescence; hits give low values; Tl flux remaining, % of negative control (hits give low values), % at 10 µM; actives 41% (n = 2,300); AID 2032;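 active = Primary-screen hit whose thallium flux fell at least 3 control SD below untreated wells in both duplicates, with normal baseline fluorescence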
HEK293 ctr: parental HEK293 activity in Kir2.1 inhibitor counter-screen. shares compounds with KCNQ2 enhance. parental HEK293 cells, FluxOR thallium flux fluorescence; 0% = unstimulated blank wells. FluxOR signal as % of negative control (100 = no effect), % at 10 µM. actives 19% (n = 2,300);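 active = dye signal at least 3 control SD above or below untreated wells in both duplicates, raw fluorescence within 3, either direction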;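 note: percent is based on the flux ratio of peak minus minimum fluorescence over baseline F0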
CHO-K1 ctr: alters thallium flux in parental CHO-K1 cells, KCNQ2 counter-screen | shares compounds with KCNQ2 enhance | FluxOR thallium flux fluorescence; zero = vehicle mean+3SD, 100% = vehicle-minus-blank window | activity increase over 3SD of controls, % at 10 µM | actives 43% (n = 1,200) | AID 2282;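 active = signal rise of at least 3 SD above the untreated control mean, in both duplicate wells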;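 note: counter screen of KCNQ2 potentiator hits so any rise reflects channel-independent effects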
KCNQ1 sel pot: tests whether KCNQ2 potentiators also act on human KCNQ1. activation over 3SD threshold, % at 10 µM. CHO KCNQ1 stable, FluxOR thallium flux fluorescence; beyond 3SD, as % of vehicle-control signal. AID 2283. shares compounds with KCNQ2 enhance. actives 28% (n = 1,200);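 active = fluorescence ratio rise of at least 3 SD of vehicle wells above their mean, in both replicate wells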
KCNQ2 pot confirm: rat KCNQ2 channel potentiator confirmation; shares compounds with KCNQ2 enhance; CHO-KCNQ2 cells, FluxOR thallium flux fluorescence; potentiation, less the hit threshold, % at 10 µM; actives 68% (n = 1,200); AID 2287;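 active = fluorescence ratio rising 3 SD or more over the vehicle control mean in both replicates, plus primary screen hit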;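 note: peak minus minimum thallium fluorescence divided by baseline after K/Tl stimulus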
Kir2-1 sel: mouse Kir2.1 off-target activity of KCNQ2 potentiators. shares compounds with KCNQ2 enhance. HEK293 Kir2.1, FluxOR thallium flux fluorescence. activity over 3SD threshold, % at 10 µM. actives 2% (n = 1,200);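 active = fluorescence ratio rise of at least 3 SD above the vehicle-control mean, seen in both replicates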
KCNQ2 W236L MoA: potentiates the retigabine-insensitive rat KCNQ2 W236L mutant channel. shares compounds with KCNQ2 enhance. CHO KCNQ2-W236L, automated patch clamp current. current increase over 3SD of negative controls (%), hits give high values, % at 25 µM. actives 10% (n = 940);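 active = current increase at least 3 SD of the untreated controls above them in both duplicate recordings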
Numbers stand for hits; . = inactive; / = no result shown.

SMILES | KCNQ2 inh | KCNQ2 enhance | Kir21 confirm | HEK293 ctr | others
O=C(Nc1nnc(-c2ccc3c(c2)CCCC3)o1)c1ccc(Cl)cc1Cl | . | 8.92 | . | 255.0% | CHO-K1 ctr=.;KCNQ1 sel pot=69.1;KCNQ2 pot confirm=15.3;Kir2-1 sel=.;KCNQ2 W236L MoA=.
Cn1c(-c2ccccc2)cnc1NCc1ccc(-c2ccccc2)cc1 | . | / | / | /
CCC(=O)N1CCN(c2ccccc2NC(=O)c2cccc(C)c2)CC1 | . | / | / | /
Cc1cccc(N2CCN(c3ccc4cc(S(=O)(=O)N5CCCCC5)ccc4n3)CC2)c1C | . | . | / | /
O=C(Nc1cccc(F)c1)c1ccc(Br)o1 | . | . | / | /
COc1ccccc1CCNS(=O)(=O)CCNC(=O)c1ccccc1 | . | . | / | /
CCOc1ccccc1NC(=O)C(NCCN(C)C)c1ccccc1 (stereo unspecified) | . | . | / | /
CC1CCN(c2nc(CN3CCCCC3)nc3scc(-c4ccccc4)c23)CC1 | . | / | / | /
Cc1nnc(NC(=O)CN2CCN(Cc3ccc(F)cc3Cl)CC2)s1 | . | . | / | /
Cc1ccc(S(N)(=O)=O)cc1NC(=O)C1CC2CCC1C2 (stereo unspecified) | . | / | / | /
Cc1cc(C)c2nc(N3CCC(C(=O)NCC4CCCO4)CC3)sc2c1 (stereo unspecified) | . | / | / | /
COC(=O)c1cc([N+](=O)[O-])c(-n2cncn2)c([N+](=O)[O-])c1 | . | / | 73% | .
COC(=O)C1=C(C(=O)OC)[C@@H]2N(C)c3ccc(OC)cc3[C@@]23C[C@@H](C(=O)OC)N(C(=O)c2cc(C)oc2C)C3=N1 | . | / | / | /
O=S(=O)(Nc1cccc(CCc2ccccn2)c1)c1ccc(Cl)cc1 | . | / | . | .
O=C(CNCC1CCCCC1)Nc1ccc(OC(F)(F)F)cc1 | . | 15 | . | . | CHO-K1 ctr=0.6;KCNQ1 sel pot=.;KCNQ2 pot confirm=35;Kir2-1 sel=.;KCNQ2 W236L MoA=.
Cc1cc(C)nc(NCCCc2ccccc2)n1 | . | / | / | /
CNc1cc(CSc2ccc(Cl)cc2)nc(C)n1 | . | . | / | /
COc1cccc(-c2ccc(NC(=O)C3CCCN(Cc4cnc(C)n4C)C3)cc2)c1 (stereo unspecified) | . | / | / | /
CC(Oc1ccc(Cl)cc1Cl)C(=O)N(C)c1ccccc1 (stereo unspecified) | . | / | 50% | .
CC1=CC(C)(C)n2c(O)c(N=NC(N)=S)c3c(C)c(C)cc1c32 | . | . | / | /
COc1ccccc1CNC(=O)COC(=O)c1nccnc1N | . | . | / | /
COc1cc([N+](=O)[O-])cc2sc(NC(=O)c3c(F)cccc3F)nc12 | . | / | / | /
COc1ccc(/C=C2/S/C(=N/S(=O)(=O)Cc3ccccc3)NC2=O)cc1OC | . | . | / | /
COCCCNC(=S)N1CCN(c2nc(-c3ccccc3)cs2)CC1 | . | . | / | /
O=C(OC1CCN(c2ncc(C(F)(F)F)cc2Cl)CC1)c1ccccc1 | . | / | / | /
SMILES | KCNQ2 inh | KCNQ2 enhance | Kir21 confirm | HEK293 ctr | others
Cc1nc(CC(C)C)cc(C(=O)N2CCCC(CNS(=O)(=O)c3cccs3)C2)n1 (stereo unspecified) | . | . | / | /
O=[N+]([O-])c1c(Nc2cccc(O)c2)cc(Cl)c2nonc12 | -16 | . | . | .
CCNCc1cc(Cl)c(OCc2ccccc2)c(OCC)c1 | . | / | 42% | .
CCC(C(=O)Nc1ccc(C(=O)N2CCCC2)cc1)c1ccccc1 (stereo unspecified) | . | / | / | /
COc1ccc(/C(N)=N/OC(=O)CCc2ccccc2)cc1OC | . | / | / | /
CSc1ccc(CN2CCC(CO)(CCOc3ccccc3)CC2)cc1 | . | . | 42% | .
CC(C)(C)c1ccc(/C=C2/SC(N3CCCC3)=NC2=O)cc1 | . | 6.94 | . | . | CHO-K1 ctr=4.3;KCNQ1 sel pot=.;KCNQ2 pot confirm=12.0;Kir2-1 sel=.;KCNQ2 W236L MoA=0.6%
Clc1ccc(CNCc2cccs2)cc1Cl | . | / | / | /
CN(C)C(=O)c1cc(C(=O)c2ccc(C(F)(F)F)cc2)c[nH]1 | . | / | / | /
Cc1cc(OCC(O)CNC(C)c2ccccc2)ccc1C(C)C (stereo unspecified) | . | . | . | .
C=CCn1c(/N=C/c2ccc(OC)cc2)nc2ccccc21 | . | . | / | /
CC(NC(=O)C(=O)NN=C1CCCC1)c1ccccc1 (stereo unspecified) | . | / | / | /
O=C1NC(Cc2c[nH]c3ccccc23)C(=O)N1Cc1ccccc1 (stereo unspecified) | . | / | / | /
CSc1ccc(CN2CCC(Cc3ccccc3)CC2)cc1 | . | / | 18% | .
CC(C)(C)C(=O)NC(=S)NNC(=O)C(c1ccccc1)c1ccccc1 | . | 6.64 | . | 65.5% | CHO-K1 ctr=.;KCNQ1 sel pot=.;KCNQ2 pot confirm=.;Kir2-1 sel=.
O=C(CSc1nc2ccccc2o1)Nc1ccccc1N1CCOCC1 | . | . | 56% | .
N=c1c2c(-c3ccccc3)c(-c3ccccc3)n(Cc3ccccc3)c2ncn1CCCn1ccnc1 | . | / | . | .
COc1ccc(C(=O)COC(=O)CNS(=O)(=O)c2ccc(C)cc2)cc1 | . | / | / | /
O=C(Nc1ccc(Br)cc1)C1OCCc2ccccc21 (stereo unspecified) | . | / | / | /
N#Cc1c(-c2cccs2)nc(SCc2ccc(Cl)cc2)[nH]c1=O | . | 6.11 | . | 59.5% | CHO-K1 ctr=4.4;KCNQ1 sel pot=18.3;KCNQ2 pot confirm=15.4;Kir2-1 sel=.;KCNQ2 W236L MoA=.
Cc1ccc(NC(=O)CCOc2ccccc2)c(C)c1 | . | 6 | . | . | CHO-K1 ctr=.;KCNQ1 sel pot=49;KCNQ2 pot confirm=5.5;Kir2-1 sel=.;KCNQ2 W236L MoA=.
O=C(NC(=S)Nc1ccccc1F)c1ccc(Br)o1 | . | 16.1 | . | . | CHO-K1 ctr=57.4;KCNQ1 sel pot=.;KCNQ2 pot confirm=67.1;Kir2-1 sel=.;KCNQ2 W236L MoA=.
CC1CCN(c2ccc(C(=O)NCc3ccco3)cc2[N+](=O)[O-])CC1 | . | . | / | /
Cc1ccc(CNC(=O)c2sc3nc4c(c(C(F)(F)F)c3c2N)CCC4)cc1 | . | / | / | /
CN(C)CC/C=C1/c2cc(F)ccc2Sc2ccc(Cl)cc21 | . | / | 25.0% | .
Cc1cc(NC(=O)CSc2nc(CC(C)(C)C)nc3c2c(=O)n(C)c(=O)n3C)no1 | . | / | . | .
Oc1c(Cl)cc(Cl)cc1/C=N/Nc1ncc(Br)cn1 | . | / | / | /
O=C(NCCCN1CCOCC1)c1ccc2c(=O)n(Cc3ccc(Cl)cc3)c(=S)[nH]c2c1 | . | . | / | /
CC(OC(=O)Cn1cnc2c1c(=O)n(C)c(=O)n2C)C(=O)Nc1ccc(Cl)cc1 (stereo unspecified) | . | . | / | /
CCc1nnc(NC(=O)c2nc(S(=O)(=O)Cc3ccc(C)cc3)ncc2Cl)s1 | . | 15 | / | / | CHO-K1 ctr=.;KCNQ1 sel pot=.;KCNQ2 pot confirm=63;Kir2-1 sel=.;KCNQ2 W236L MoA=26%
